The results in this text go back to PubChem BioAssay (NCATS).

Each structure is given as a SMILES string. Records with an inconclusive call do not appear. Unmarked numbers belong to inactive results. Calls of active or inactive are those of the source. The call rests on the fitted dose curve; in most records, active means well fitted cell-killing curve with a large enough effect; inconclusive means small, poorly fitted or top-dose-only effect; inactive means no such curve, though single readings can be large or run the other way.
Potency means the concentration at half of the fitted maximal effect.

The nature of this assay: qHTS of pediatric cancer cell lines to identify multiple opportunities for drug repurposing: Primary screen for NB1643 cells (AID 1347099). Further: nearly all actives have a fitted effect of over 50% in size.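 On activity change, negative = cytotoxic: plate controls were DMSO neutral control for no effect and bortezomib positive control for full effect.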 Particulars: NB1643 neuroblastoma viability, CellTiter-Glo luminescence, 48 h; series mostly up to 46 µM; activity change, negative = cytotoxic: at the top concentration. A digest of the protocol: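 Phenotypic viability qHTS, 48 h compound exposure, CellTiter-Glo luminescence read-out; multi-concentration dosing so that potency and efficacy derive directly from the primary screen's curves.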
On to `C/C=C/c1ccc(OC)cc1`, for which the “activity change, negative = cytotoxic” value was 7.62%. With `OC[C@H]1O[C@@H](n2cnc3c(=S)nc[nH]c32)[C@H](O)[C@@H]1O`, the Potency is 750 nM (active). Regarding `CCOC(=O)[C@H](CCc1ccccc1)N[C@@H](C)C(=O)N1Cc2ccccc2C[C@H]1C(=O)O`, the “activity change, negative = cytotoxic” value was -2.19%. Still for that read-out and setting: then `C[C@@H](CN(C)C)CN1c2ccccc2Sc2ccccc21`, with -14.7%; and `O=C(OCC(O)CO)c1ccccc1Nc1ccnc2cc(Cl)ccc12` (configuration not stated), with -2.78%. Regarding `NC(=O)C(=O)N/N=C/c1ccc([N+](=O)[O-])o1`, the Potency was 21100 nM (active). Turning to `CCCCCCCCCCOCC(O)CN` (configuration not stated), the “activity change, negative = cytotoxic” value is 0%. Consider `COc1cc2c(cc1OC)C(C(C(=O)N(CCc1ccc(OC)c(OC)c1OC)CCc1ccc(OC)c(OC)c1OC)c1ccccc1)=NCC2` (configuration not stated), for which the “activity change, negative = cytotoxic” value was -3.89%.

As for `O=C1OC2(c3ccc(O)cc3Oc3cc(O)ccc32)c2ccccc21`, the “activity change, negative = cytotoxic” value was -11.5%. The same measure, in the same setting: then `COc1cc(C(=S)N2CCOCC2)cc(OC)c1OC`, with 3.83%; and `CN(C/C=C/c1ccccc1)Cc1cccc2ccccc12`, with 0%; and `CC(=O)OCC(=O)[C@@]12OC(C)(C)O[C@@H]1C[C@H]1[C@@H]3C[C@H](F)C4=CC(=O)C=C[C@]4(C)[C@@]3(F)[C@@H](O)C[C@@]12C`, with 8.42%. On the same count and under the same terms, then `CCn1cc(C(=O)O)c(=O)c2cnc(N3CCCC3)nc21`, with 1.66% [at 9.22 µM].

`CC(C)NC[C@@H](O)COc1cccc2ccccc12`: the “activity change, negative = cytotoxic” value is -16.8%. On the same count and under the same terms, then `CCN(CCCc1ccccc1)CCCc1ccccc1`, with -1.69%; and `CCOc1ccc2nc3cc(N)ccc3c(N)c2c1`, with -10.4%; and `CNCC[C@@H](Oc1ccccc1C)c1ccccc1`, with 5%. On the same count and under the same terms, the same measure for `C#C[C@]1(OC(C)=O)CC[C@H]2[C@@H]3CCC4=C[C@@H](OC(C)=O)CC[C@@H]4[C@H]3CC[C@@]21C`: -13.1%. On to `COc1cccc2c1C(=O)c1c(O)c3c(c(O)c1C2=O)C[C@@](O)(C(C)=O)C[C@@H]3O[C@H]1C[C@H](N)[C@H](O)[C@H](C)O1`, for which the Potency was 133 nM (active). On to `COC1=CC(=O)C[C@@H](C)[C@]12Oc1c(Cl)c(OC)cc(OC)c1C2=O`, for which the “activity change, negative = cytotoxic” value was 3.7%. The same measure, in the same setting: the same measure for `Oc1c(I)cc(I)c2cccnc12`: 0%; for `CC1(C)OC[C@@H](COC(=O)CCc2ccc(OC[C@@H](O)CNCCNC(=O)N3CCOCC3)cc2)O1`: 9.98%.
